Experimental findings from the supplement of paper PMC12819154, “High-throughput peptide-centric local stability assay extends protein–ligand identification to membrane proteins, tissues and bacteria” (Nature Structural & Molecular Biology, 2025) are described below.
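Also: lysate desalted by size exclusion to strip endogenous ATP, peptide intensities built from DIA-NN precursor signals, and peptides missing any value discarded before comparison.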

Sequence of UniProt P22255 (P22255 whole entry): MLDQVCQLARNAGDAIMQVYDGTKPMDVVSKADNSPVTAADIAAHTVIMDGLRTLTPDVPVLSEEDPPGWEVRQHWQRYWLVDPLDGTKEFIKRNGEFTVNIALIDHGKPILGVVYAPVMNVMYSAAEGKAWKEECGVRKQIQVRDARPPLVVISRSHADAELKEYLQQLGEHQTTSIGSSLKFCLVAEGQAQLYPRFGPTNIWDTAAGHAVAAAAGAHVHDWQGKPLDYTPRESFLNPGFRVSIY
Sequence of UniProt P37648 (P37648 whole entry): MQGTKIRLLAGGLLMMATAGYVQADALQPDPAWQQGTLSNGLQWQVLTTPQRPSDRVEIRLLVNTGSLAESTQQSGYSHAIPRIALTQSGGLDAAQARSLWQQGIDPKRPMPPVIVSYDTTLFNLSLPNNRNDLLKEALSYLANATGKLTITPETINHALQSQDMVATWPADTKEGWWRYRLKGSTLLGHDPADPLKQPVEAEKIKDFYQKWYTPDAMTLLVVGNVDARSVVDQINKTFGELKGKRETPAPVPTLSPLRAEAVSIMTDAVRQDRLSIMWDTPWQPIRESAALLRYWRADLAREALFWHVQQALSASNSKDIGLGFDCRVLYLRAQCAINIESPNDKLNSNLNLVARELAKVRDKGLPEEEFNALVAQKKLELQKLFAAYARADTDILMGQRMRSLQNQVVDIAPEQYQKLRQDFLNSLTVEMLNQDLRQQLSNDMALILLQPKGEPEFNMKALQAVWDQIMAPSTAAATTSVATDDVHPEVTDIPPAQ
Sequence of UniProt P00562 (P00562 whole entry): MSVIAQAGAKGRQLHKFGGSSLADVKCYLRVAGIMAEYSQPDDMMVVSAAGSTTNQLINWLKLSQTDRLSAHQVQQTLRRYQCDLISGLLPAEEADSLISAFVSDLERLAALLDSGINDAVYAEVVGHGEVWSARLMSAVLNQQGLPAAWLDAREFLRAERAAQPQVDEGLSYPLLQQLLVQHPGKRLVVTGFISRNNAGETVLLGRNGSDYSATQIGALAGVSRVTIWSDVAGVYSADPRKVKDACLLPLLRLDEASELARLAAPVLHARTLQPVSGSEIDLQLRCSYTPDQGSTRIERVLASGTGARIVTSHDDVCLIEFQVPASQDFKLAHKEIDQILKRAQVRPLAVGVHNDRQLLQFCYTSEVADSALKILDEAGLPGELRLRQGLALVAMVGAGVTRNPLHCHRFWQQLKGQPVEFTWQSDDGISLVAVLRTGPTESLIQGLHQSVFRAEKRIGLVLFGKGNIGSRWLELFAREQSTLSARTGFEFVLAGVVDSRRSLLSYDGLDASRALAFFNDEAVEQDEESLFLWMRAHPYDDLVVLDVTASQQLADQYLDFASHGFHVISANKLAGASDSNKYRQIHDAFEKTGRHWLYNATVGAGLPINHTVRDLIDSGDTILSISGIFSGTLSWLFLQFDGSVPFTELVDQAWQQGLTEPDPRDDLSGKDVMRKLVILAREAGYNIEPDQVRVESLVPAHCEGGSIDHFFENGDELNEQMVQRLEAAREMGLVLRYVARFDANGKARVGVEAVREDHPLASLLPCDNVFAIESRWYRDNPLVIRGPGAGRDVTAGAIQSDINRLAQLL
Sequence of UniProt P75863 (P75863 whole entry): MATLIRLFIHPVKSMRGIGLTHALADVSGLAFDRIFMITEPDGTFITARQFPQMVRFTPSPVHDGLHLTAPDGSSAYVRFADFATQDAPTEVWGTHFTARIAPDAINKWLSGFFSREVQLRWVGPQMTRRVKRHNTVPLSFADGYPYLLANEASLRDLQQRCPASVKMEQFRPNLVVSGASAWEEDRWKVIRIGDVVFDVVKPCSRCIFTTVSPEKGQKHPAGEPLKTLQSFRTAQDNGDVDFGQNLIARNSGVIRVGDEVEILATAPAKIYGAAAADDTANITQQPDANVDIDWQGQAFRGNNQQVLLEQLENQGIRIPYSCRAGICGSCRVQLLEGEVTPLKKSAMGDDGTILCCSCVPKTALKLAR
Sequence of UniProt P46144 (P46144 whole entry): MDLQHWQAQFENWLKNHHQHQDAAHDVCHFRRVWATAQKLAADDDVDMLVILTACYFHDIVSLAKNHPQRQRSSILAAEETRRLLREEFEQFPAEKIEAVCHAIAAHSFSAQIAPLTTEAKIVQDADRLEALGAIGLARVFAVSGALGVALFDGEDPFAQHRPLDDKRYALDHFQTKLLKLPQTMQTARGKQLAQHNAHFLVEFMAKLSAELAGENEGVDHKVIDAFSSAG
Sequence of UniProt P22634 (P22634 whole entry): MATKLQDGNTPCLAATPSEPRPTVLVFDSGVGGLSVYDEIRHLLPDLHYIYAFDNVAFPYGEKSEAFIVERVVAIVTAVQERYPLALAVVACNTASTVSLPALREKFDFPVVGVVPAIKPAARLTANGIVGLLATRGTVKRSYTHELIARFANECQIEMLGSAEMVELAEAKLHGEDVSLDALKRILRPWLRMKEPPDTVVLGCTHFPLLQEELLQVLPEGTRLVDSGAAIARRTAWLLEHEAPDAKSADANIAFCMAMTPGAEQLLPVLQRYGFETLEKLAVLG
Sequence of UniProt P37051 (P37051 whole entry): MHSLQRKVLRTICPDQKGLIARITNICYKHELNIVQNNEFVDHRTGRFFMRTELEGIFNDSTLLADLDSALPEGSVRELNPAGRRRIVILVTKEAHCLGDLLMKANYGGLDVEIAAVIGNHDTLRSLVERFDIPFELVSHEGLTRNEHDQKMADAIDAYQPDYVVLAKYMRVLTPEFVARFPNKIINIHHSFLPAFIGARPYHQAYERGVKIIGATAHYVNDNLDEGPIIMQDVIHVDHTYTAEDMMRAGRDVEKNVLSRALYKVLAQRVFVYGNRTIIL
Sequence of UniProt Q46800 (Q46800 whole entry): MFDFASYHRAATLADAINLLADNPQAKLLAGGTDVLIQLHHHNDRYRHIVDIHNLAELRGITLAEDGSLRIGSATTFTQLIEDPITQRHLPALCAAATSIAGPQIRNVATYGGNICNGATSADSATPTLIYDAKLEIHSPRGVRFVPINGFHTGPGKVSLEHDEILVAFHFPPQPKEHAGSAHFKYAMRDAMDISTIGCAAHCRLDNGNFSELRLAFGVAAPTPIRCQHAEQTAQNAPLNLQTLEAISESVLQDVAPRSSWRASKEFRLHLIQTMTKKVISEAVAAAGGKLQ
Sequence of UniProt P08179 (P08179 whole entry): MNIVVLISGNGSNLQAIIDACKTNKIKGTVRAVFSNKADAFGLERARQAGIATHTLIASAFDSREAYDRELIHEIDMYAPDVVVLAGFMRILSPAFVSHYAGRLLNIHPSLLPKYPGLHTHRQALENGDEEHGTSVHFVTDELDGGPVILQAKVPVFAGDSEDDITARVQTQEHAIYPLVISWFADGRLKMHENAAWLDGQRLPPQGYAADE
Sequence of UniProt P07109 (P07109 whole entry): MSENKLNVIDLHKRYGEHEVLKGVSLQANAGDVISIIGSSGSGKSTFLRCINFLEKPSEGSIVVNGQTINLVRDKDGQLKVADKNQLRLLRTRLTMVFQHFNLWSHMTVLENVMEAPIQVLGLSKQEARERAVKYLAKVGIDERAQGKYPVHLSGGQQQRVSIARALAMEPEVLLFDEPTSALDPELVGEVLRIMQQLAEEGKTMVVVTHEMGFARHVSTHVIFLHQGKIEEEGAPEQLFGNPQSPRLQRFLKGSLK
Sequence of UniProt P0AA41 (P0AA41 whole entry): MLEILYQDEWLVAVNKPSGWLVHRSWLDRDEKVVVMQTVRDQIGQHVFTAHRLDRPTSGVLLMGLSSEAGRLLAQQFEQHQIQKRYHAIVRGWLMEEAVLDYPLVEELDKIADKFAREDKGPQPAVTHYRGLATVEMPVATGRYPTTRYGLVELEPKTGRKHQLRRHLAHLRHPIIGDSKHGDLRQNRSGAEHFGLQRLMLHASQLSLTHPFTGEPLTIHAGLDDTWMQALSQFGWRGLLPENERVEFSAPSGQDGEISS
Sequence of UniProt P75919 (P75919 whole entry): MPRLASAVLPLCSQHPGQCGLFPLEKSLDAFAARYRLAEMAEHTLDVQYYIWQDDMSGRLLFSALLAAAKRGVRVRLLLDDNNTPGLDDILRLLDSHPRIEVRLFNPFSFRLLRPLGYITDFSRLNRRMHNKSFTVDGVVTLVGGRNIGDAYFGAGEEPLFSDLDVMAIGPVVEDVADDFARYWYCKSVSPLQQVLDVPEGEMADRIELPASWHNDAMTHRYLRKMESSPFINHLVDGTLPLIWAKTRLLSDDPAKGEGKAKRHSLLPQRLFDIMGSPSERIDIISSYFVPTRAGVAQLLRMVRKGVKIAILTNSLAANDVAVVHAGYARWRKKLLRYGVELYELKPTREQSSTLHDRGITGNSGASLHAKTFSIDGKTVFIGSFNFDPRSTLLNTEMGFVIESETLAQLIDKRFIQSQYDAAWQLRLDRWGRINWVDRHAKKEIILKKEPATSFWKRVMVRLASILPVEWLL
Sequence of UniProt P27833 (P27833 whole entry): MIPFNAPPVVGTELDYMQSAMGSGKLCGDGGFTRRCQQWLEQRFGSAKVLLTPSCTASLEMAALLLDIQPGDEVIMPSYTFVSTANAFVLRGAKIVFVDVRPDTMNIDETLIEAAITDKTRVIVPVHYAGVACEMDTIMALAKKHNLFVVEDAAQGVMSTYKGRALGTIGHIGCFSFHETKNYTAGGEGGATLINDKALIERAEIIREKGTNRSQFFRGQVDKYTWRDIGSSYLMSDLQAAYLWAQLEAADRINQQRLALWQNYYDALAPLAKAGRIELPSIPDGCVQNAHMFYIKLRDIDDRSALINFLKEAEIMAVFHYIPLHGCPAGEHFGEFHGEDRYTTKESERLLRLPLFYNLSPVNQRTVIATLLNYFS
Sequence of UniProt P25536 (P25536 whole entry): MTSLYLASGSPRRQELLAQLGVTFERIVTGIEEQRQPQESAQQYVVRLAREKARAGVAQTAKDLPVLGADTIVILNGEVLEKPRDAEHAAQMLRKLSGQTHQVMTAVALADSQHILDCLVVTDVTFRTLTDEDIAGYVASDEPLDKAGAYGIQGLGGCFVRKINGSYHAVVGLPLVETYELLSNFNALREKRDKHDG

Compound in this assay: Nc1ncnc2c1ncn2[C@@H]1O[C@H](COP(=O)(O)OP(=O)(O)OP(=O)(O)O)[C@@H](O)[C@H]1O [adenosine 5'-triphosphate]
Briefly: log2 fold change of tryptic peptide abundance, ligand vs vehicle (limited proteolysis) (log2 ratio); higher = more trypsin-susceptible (destabilized). The conditions noted are these: ligand concentration: 5 mM; sample: E. coli desalted lysate; replicate design: treated before aliquoting. As to the method:
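HT-PELSA: desalted E. coli K-12 BW25113 lysate (with 12 mM MgCl2) incubated with 5 mM ATP (pH 7) or water for 30 min at 25 C, then a 4 min trypsin pulse at 22 C. Peptides were quantified by DIA-MS (4 replicates). Value is the peptide log2 fold change (treated/control); negative = stabilized. Scale: negative = ligand-stabilized region.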
With “UniProt P10371 (peptide sequence: DYGNDPLPR, peptide start residue: 26)”, the log2 fold change is -0.955.

For the target “UniProt P08179 (peptide sequence: MHENAAWLDGQR, peptide start residue: 191)”, the log2 fold change is -0.588.

For “UniProt P37648 (peptide sequence: DKGLPEEEFNALVAQK, peptide start residue: 363)”, the log2 fold change was 0.498.

In the case of “UniProt P76257 (peptide sequence: GQPLVVEAGTGTGK, peptide start residue: 38)”, the log2 fold change was -0.82.

As for “UniProt P67910 (peptide sequence: YFNVYGPR, peptide start residue: 167)”, the log2 fold change was -0.736.

For the target “UniProt P30844 (peptide sequence: NLVENAHR, peptide start residue: 260)”, the log2 fold change was -1.02.

Consider “UniProt P75821 (peptide sequence: DIKEDFRPHR, peptide start residue: 126)”, for which the log2 fold change was -1.6.

For “UniProt P07109 (peptide sequence: YGEHEVLK, peptide start residue: 15)”, the log2 fold change is -1.13.

In the case of “UniProt P39280 (peptide sequence: IHSRLPIVIPAR, peptide start residue: 193)”, the log2 fold change amounted to 1.51.

On to “UniProt Q46800 (peptide sequence: LAFGVAAPTPIR, peptide start residue: 215)”, for which the log2 fold change was 0.403.

On to “UniProt P00562 (peptide sequence: ILDEAGLPGELR, peptide start residue: 375)”, for which the log2 fold change worked out at 0.23.

In the case of “UniProt P76268 (peptide sequence: ALQNVDLIR, peptide start residue: 83)”, the log2 fold change was found to be 0.371.

As for “UniProt P0AA41 (peptide sequence: LLAQQFEQHQIQKR, peptide start residue: 72)”, the log2 fold change was -1.05.

As for “UniProt P22106 (peptide sequence: QALEDSVK, peptide start residue: 214)”, the log2 fold change was -0.816.

“UniProt P25536 (peptide sequence: IVTGIEEQR, peptide start residue: 27)”: the log2 fold change was -1.03.

As for “UniProt P32134 (peptide sequence: ACISGQGDMPFK, peptide start residue: 221)”, the log2 fold change is -1.02.

For the target “UniProt P26281 (peptide sequence: ALGDIPESHILTVSSFYR, peptide start residue: 25)”, the log2 fold change is -3.29.

As to “UniProt P27833 (peptide sequence: LCGDGGFTR, peptide start residue: 26)”, the log2 fold change is -0.494.

On to “UniProt P77766 (peptide sequence: LAQGGAVTR, peptide start residue: 133)”, for which the log2 fold change was -0.418.

On to “UniProt P46144 (peptide sequence: RVWATAQK, peptide start residue: 32)”, for which the log2 fold change is -1.44.

Turning to “UniProt P77252 (peptide sequence: DEPLTLLK, peptide start residue: 148)”, the log2 fold change turned out to be 0.328.

Turning to “UniProt P0ADV7 (peptide sequence: LKNEQPQIR, peptide start residue: 42)”, the log2 fold change was 0.525.

For “UniProt P31663 (peptide sequence: VLSSIADKLQAGER, peptide start residue: 207)”, the log2 fold change was -3.26.

As for “UniProt P37051 (peptide sequence: TICPDQK, peptide start residue: 11)”, the log2 fold change is -0.377.

Turning to “UniProt P25740 (peptide sequence: HYAAFER, peptide start residue: 123)”, the log2 fold change is -0.355.

Consider “UniProt P22255 (peptide sequence: ESFLNPGFR, peptide start residue: 234)”, for which the log2 fold change amounted to 0.721.

With “UniProt P22634 (peptide sequence: LVDSGAAIAR, peptide start residue: 224)”, the log2 fold change was determined as 0.312.

In the case of “UniProt P75919 (peptide sequence: LLSDDPAKGEGK, peptide start residue: 249)”, the log2 fold change is -0.826.

As to “UniProt P04993 (peptide sequence: YLDLLQAR, peptide start residue: 418)”, the log2 fold change was -1.02.

For “UniProt P75863 (peptide sequence: WVGPQMTR, peptide start residue: 122)”, the log2 fold change was -0.577.

For “UniProt P09546 (peptide sequence: IYAPVGTHETLLAYLVRR, peptide start residue: 539)”, the log2 fold change came out at 0.991.
